This note sets out measurements from PubChem BioAssay (NCATS).

Experiment [1] can be described thus: qHTS of pediatric cancer cell lines to identify multiple opportunities for drug repurposing: Primary screen for U-2 OS cells (AID 1347096). Further: nearly all actives have a fitted effect of over 50% in size. In short, it runs like this: (§1)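 Cells (500-1,000/well) in growth media were settled 5 h at 37 degrees C, then given compounds for 48 h. Viability was read as CellTiter-Glo luminescence. Primary runs used MIPE at 11 points (0.78 nM-46 µM) and NPC at 8 points (0.59 nM-46 µM); follow-ups used 11 points.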
Background: Quantitative high-throughput screening tests each substance at several concentrations.

Experiment [2] can be described thus: qHTS of pediatric cancer cell lines to identify multiple opportunities for drug repurposing: Primary screen for Saos-2 cells (AID 1347097). Further: nearly all actives have a fitted effect of over 40% in size. Further: potency means the concentration at half of the fitted maximal effect. An outline of the steps:
(§2)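 Viability was measured as metabolically active cells after 48 hours of treatment, read by CellTiter-Glo luminescence. Compounds were tested at multiple final concentrations, giving concentration-response curves.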

Experiment [3] in a line: qHTS of pediatric cancer cell lines to identify multiple opportunities for drug repurposing: Primary screen for SK-N-SH cells (AID 1347098). Further: nearly all actives have a fitted effect of over 65% in size. Further: potency means the concentration at half of the fitted maximal effect. An outline of the steps: (§3)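 Cells (500-1,000/well) rested 5 h, then received compounds for 48 h; metabolically active cells were measured by CellTiter-Glo luminescence. Final concentrations spanned up to 46 µM (MIPE, 11-point) or 0.59 nM-46 µM (NPC, 8-point) in primary screens, 11-point in follow-ups.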

Experiment [4] in a line: qHTS of pediatric cancer cell lines to identify multiple opportunities for drug repurposing: Primary screen for NB1643 cells (AID 1347099). Further: nearly all actives have a fitted effect of over 50% in size. Further: potency means the concentration at half of the fitted maximal effect. In short, it runs like this:
as §2

A short description of experiment [5]: qHTS of pediatric cancer cell lines to identify multiple opportunities for drug repurposing: Primary screen for LAN-5 cells (AID 1347100). An outline of the steps: as §1
Experiment [6] is described as follows: qHTS of pediatric cancer cell lines to identify multiple opportunities for drug repurposing: Primary screen for BT-12 cells (AID 1347101). Further: nearly all actives have a fitted effect of over 25% in size. Further: potency means the concentration at half of the fitted maximal effect. In short, it runs like this: as §3
A short description of experiment [7]: qHTS of pediatric cancer cell lines to identify multiple opportunities for drug repurposing: Primary screen for Rh18 cells (AID 1347102). Further: nearly all actives have a fitted effect of over 65% in size. Further: potency means the concentration at half of the fitted maximal effect. In short, it runs like this:
as §1

A short description of experiment [8]: qHTS of pediatric cancer cell lines to identify multiple opportunities for drug repurposing: Primary screen for OHS-50 cells (AID 1347103). Further: nearly all actives have a fitted effect of over 40% in size. Further: potency means the concentration at half of the fitted maximal effect. An outline of the steps: as §3
The nature of experiment [9]: qHTS of pediatric cancer cell lines to identify multiple opportunities for drug repurposing: Primary screen for RD cells (AID 1347104). Further: nearly all actives have a fitted effect of over 55% in size. Further: potency means the concentration at half of the fitted maximal effect. An outline of the steps:
as §2

Experiment [10] can be described thus: qHTS of pediatric cancer cell lines to identify multiple opportunities for drug repurposing: Primary screen for MG 63 (6-TG R) cells (AID 1347105). Further: nearly all actives have a fitted effect of over 50% in size. Further: potency means the concentration at half of the fitted maximal effect. An outline of the steps: as §2
Experiment [11] in a line: qHTS of pediatric cancer cell lines to identify multiple opportunities for drug repurposing: Primary screen for control Hh wild type fibroblast cells (AID 1347106).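 Further: series mostly up to about 46 µM; a drop in luminescence marks cytotoxicity and a rise apparent proliferation; nearly all actives have a fitted effect of over 55% in size.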 An outline of the steps:
as §1

Experiment [12] in a line: qHTS of pediatric cancer cell lines to identify multiple opportunities for drug repurposing: Primary screen for Rh30 cells (AID 1347107). Further: series mostly up to about 46 µM; nearly all actives have a fitted effect of over 75% in size. An outline of the steps: as §1
Experiment [13] is described as follows: qHTS of pediatric cancer cell lines to identify multiple opportunities for drug repurposing: Confirmatory screen for NB1643 cells (AID 1347109). Further: nearly all actives have a fitted effect of over 45% in size. In short, it runs like this: as §1
Experiment [14] is described as follows: qHTS of pediatric cancer cell lines to identify multiple opportunities for drug repurposing: Confirmatory screen for SK-N-MC cells (AID 1347111).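 Further: cells exposed to compound for 48 h before the readout; nearly all actives have a fitted effect of over 70% in size.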 An outline of the steps:
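Metabolically active cells were quantified by ATP-dependent luminescence (CellTiter-Glo, 15 min at room temperature) following 48 h treatment. Cells had been plated at 500-1,000 per well and settled for 5 h beforehand.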

Experiment [15] can be described thus: qHTS of pediatric cancer cell lines to identify multiple opportunities for drug repurposing: Confirmatory screen for BT-12 cells (AID 1347112). Further: nearly all actives have a fitted effect of over 55% in size. In short, it runs like this: as §1
Experiment [16] can be described thus: qHTS of pediatric cancer cell lines to identify multiple opportunities for drug repurposing: Confirmatory screen for LAN-5 cells (AID 1347113). Further: nearly all actives have a fitted effect of over 65% in size. In short, it runs like this:
as §1

Experiment [17] is described as follows: qHTS of pediatric cancer cell lines to identify multiple opportunities for drug repurposing: Confirmatory screen for DAOY cells (AID 1347114). Further: nearly all actives have a fitted effect of over 65% in size. In short, it runs like this:
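Viability measured as metabolically active cells via CellTiter-Glo luminescence following 48 hours of compound exposure, 11-point dilutions in confirmatory testing. 500-1,000 cells/well plated 5 hours before dosing; controls were DMSO and 2.3 µM bortezomib.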

Experiment [18] in a line: qHTS of pediatric cancer cell lines to identify multiple opportunities for drug repurposing: Confirmatory screen for NB-EBc1 cells (AID 1347115).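 Further: cells exposed to compound for 48 h before the viability read; nearly all actives have a fitted effect of over 45% in size.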 In short, it runs like this:
as §1

Experiment [19] can be described thus: qHTS of pediatric cancer cell lines to identify multiple opportunities for drug repurposing: Primary screen for Rh41 cells (AID 1347108).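 Further: series mostly up to about 46 µM; luminescence drop marks cytotoxic hits; nearly all actives have a fitted effect of over 70% in size.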 An outline of the steps:
as §2

“And” between values parts separate entries of the source, which are not always exact repeats. Equal entries are not always repeated. Records with an inconclusive call do not appear. The source made the active and inactive calls. The call rests on the fitted dose curve; in most records, active means well fitted curve in the direction sought with a large enough effect; inconclusive means small, poorly fitted or top-dose-only effect, or another doubt; inactive means no such curve, though single readings can be large; an effect the other way counts as inactive or inconclusive.

Regarding `Cc1onc(-c2ccccc2Cl)c1C(=O)N[C@@H]1C(=O)N2[C@@H]1SC(C)(C)[C@@H]2C(=O)O`, the Potency entry in experiment [1], in [2], in experiment [3], in experiment [4], in experiment [5] and in experiment [6] was “inactive” in each case. Also, the Potency result in experiment [7], in experiment [8], in experiment [9], in experiment [10], in [11] and in experiment [12] was “inactive” throughout.
`CN(CCOc1ccc(CC2SC(=O)NC2=O)cc1)c1ccccn1` (stereo not given): the Potency result in experiment [1], in experiment [2], in experiment [3], in experiment [4], in [5] and in experiment [6] was “inactive” in each case. Moreover, the Potency entry in [7], in experiment [8], in [9], in experiment [10], in experiment [11] and in experiment [12] was “inactive” in each case.
`CC(C)(C#N)c1cc(Cn2cncn2)cc(C(C)(C)C#N)c1`: the Potency result in experiment [1], in [2], in experiment [3], in experiment [4], in [5] and in [6] was “inactive” throughout. The Potency entry in [7], in experiment [8], in [10], in [11], in [12] and in experiment [13] was “inactive” throughout. The Potency entry in [14], in experiment [15], in experiment [16], in experiment [17] and in experiment [18] was “inactive” each time.
Regarding `NC(=O)c1cccc(N)c1`, the Potency result in [1], in experiment [2], in experiment [3], in experiment [4], in experiment [5] and in experiment [6] was “inactive” throughout. The Potency entry in experiment [7], in [8], in experiment [9], in experiment [10], in experiment [11] and in experiment [12] was “inactive” throughout. Also, in experiment [19], the Potency entry is “inactive”.
`C1CCC(C(CC2CCCCN2)C2CCCCC2)CC1` (stereo not given): the Potency entry in experiment [1], in experiment [11] and in experiment [12] was “inactive” throughout. Besides, the Potency in experiment [2] was 13.3 µM (active) and 33.2 µM (active); in [3], 15.4 µM (active); in [4], 21.1 µM (active); in [6] it was 5.5 µM (active) and 30.6 µM (active); in [7], 16.8 µM (active) and 26.4 µM (active); in experiment [8], 13.8 µM (active) and 19.3 µM (active). Moreover, the Potency in experiment [9] is 21.1 µM (active) and 29.6 µM (active); in [10], 26.6 µM (active).
Take `CCN(CC)CC#CCOC(=O)C(O)(c1ccccc1)C1CCCCC1` (stereo not given): the Potency result in experiment [1], in experiment [2], in experiment [3], in experiment [4], in experiment [7] and in experiment [9] was “inactive” each time. Also, the Potency entry in [10], in experiment [11], in experiment [12] and in [19] was “inactive” in each case.
In the case of `CNS(=O)(=O)Cc1ccc2[nH]cc(CCN(C)C)c2c1`, the Potency result in experiment [1], in experiment [2], in experiment [3], in [5], in experiment [6] and in experiment [7] was “inactive” throughout. Moreover, the Potency result in experiment [8], in experiment [9], in [10], in [11], in [12] and in experiment [19] was “inactive” throughout.
For the compound `Cc1ncc([N+](=O)[O-])n1CCO`, the Potency entry in [1], in [2], in experiment [3], in experiment [5], in experiment [6] and in experiment [7] was “inactive” in each case. Besides, the Potency entry in experiment [8], in [9], in experiment [10], in experiment [11] and in experiment [12] was “inactive” throughout.
Turning to `CO[C@@H]1[C@@H](OC(N)=O)[C@@H](O)[C@H](Oc2ccc3c(O)c(NC(=O)c4ccc(O)c(CC=C(C)C)c4)c(=O)oc3c2C)OC1(C)C`, the Potency result in experiment [1], in experiment [2], in experiment [3], in experiment [5], in experiment [6] and in [7] was “inactive” in each case. The Potency entry in experiment [8], in experiment [9], in experiment [10], in [11] and in experiment [12] was “inactive” in each case.
On to `CC[C@H](C)C(=O)O[C@H]1C[C@@H](C)C=C2C=C[C@H](C)[C@H](CC[C@@H]3C[C@@H](O)CC(=O)O3)[C@H]21`, for which the Potency entry in experiment [1], in [4], in experiment [5], in [9] and in [11] was “inactive” each time. In addition, the Potency in experiment [2] is 5.9 µM (active); in experiment [3] it was 4.86 µM (active) and 19.2 µM (active); in experiment [6] it was 1.23 µM (active) and 3.43 µM (active); in [8] it was 6.92 µM (active) and 9.68 µM (active); in experiment [10], 4.22 µM (active) and 4.69 µM (active).
Consider `Cc1oc(=O)oc1CN1CCN(c2cc3c(cc2F)c(=O)c(C(=O)O)c2n3C(C)S2)CC1` (stereo not given), for which the Potency entry in experiment [1], in experiment [2], in experiment [3], in experiment [5], in experiment [6] and in [7] was “inactive” throughout. In addition, the Potency entry in experiment [8], in experiment [9], in [10], in experiment [11], in [12] and in experiment [19] was “inactive” in each case.
On to `CCn1cc(C(=O)O)c(=O)c2cc(F)c(N3CCN(C)CC3)cc21`, for which the Potency result in experiment [1], in experiment [2], in [3], in experiment [5], in experiment [6] and in experiment [7] was “inactive” throughout. Besides, the Potency result in experiment [8], in experiment [9], in experiment [10], in experiment [11], in experiment [12] and in [19] was “inactive” in each case.
As for `C#CCN[C@@H]1CCc2ccccc21`, the Potency result in [1], in experiment [2], in [3], in experiment [4], in [5] and in [6] was “inactive” each time. Moreover, the Potency entry in experiment [7], in experiment [9], in experiment [10], in experiment [11], in [12] and in experiment [19] was “inactive” in each case.
Turning to `O=C(O)CCn1c2c(c3ccccc31)C[C@H](NS(=O)(=O)c1ccc(F)cc1)CC2`, the Potency result in [1], in experiment [2], in experiment [3], in experiment [5], in [6] and in experiment [7] was “inactive” each time. Also, the Potency result in [8], in experiment [9], in experiment [10], in experiment [11], in experiment [12] and in [19] was “inactive” each time.
Consider `Clc1ccccc1CN1CCc2sccc2C1`, for which the Potency entry in experiment [1], in experiment [3], in [4], in experiment [7], in [9] and in experiment [10] was “inactive” in each case. Besides, the Potency entry in experiment [11] and in experiment [12] was “inactive” in each case. In addition, the results for the Potency in experiment [2] and in experiment [6] were 1.48 µM (active) and 1.93 µM (active), respectively.
Turning to `CCN1CCCC1CNC(=O)c1cc(S(N)(=O)=O)ccc1OC` (stereo not given), the Potency entry in experiment [1], in [2], in experiment [3], in experiment [5], in [6] and in experiment [7] was “inactive” throughout. In addition, the Potency entry in experiment [8], in [9], in experiment [10], in [11], in experiment [12] and in experiment [19] was “inactive” throughout.
On to `NCCCC(O)(P(=O)(O)O)P(=O)(O)O`, for which the Potency entry in experiment [1], in [2], in [3], in experiment [5], in [6] and in experiment [7] was “inactive” in each case. The Potency result in experiment [8], in experiment [9], in [10], in experiment [11], in experiment [12] and in experiment [19] was “inactive” throughout.
Regarding `CC1(C)[C@H](C(=O)O)N2C(=O)C[C@H]2S1(=O)=O`, the Potency entry in [1], in experiment [2], in experiment [3], in [4], in [5] and in [6] was “inactive” in each case. Besides, the Potency entry in experiment [7], in experiment [9], in [10], in experiment [11], in experiment [12] and in experiment [19] was “inactive” throughout.
As to `CCn1cc(C(=O)O)c(=O)c2cc(F)c(N3CCNCC3)cc21`, the Potency result in [1], in experiment [2], in [3], in [4], in experiment [5] and in experiment [6] was “inactive” in each case. Also, the Potency entry in experiment [7], in experiment [9], in [10], in [11], in experiment [12] and in [19] was “inactive” throughout.
